Data reported in PubChem BioAssay AID720604 (Broad Institute, 2013).
Entries with a potency or affinity are not part of this list. Inconclusive results are not listed. Active and inactive are the calls of the source.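 The calls were made as follows: active = compound lowering viability with a fitted half-effect dose within twice the top dose in every timed run; inconclusive = timed runs disagree on the call; inactive = inactive in every run, including a rising signal.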

Test: cytotoxicity in primary human umbilical endothelium – cell-based, CellTiter-Glo ATP luminescence, 8/24/48 h, dry powder, cytotoxicity control for HRAS target identification, dose response (AID 720604)

SMILES	outcome
Cc1onc(C(=O)N2CCN(C(c3ccncc3)c3ccncc3)CC2)c1[N+](=O)[O-]	inactive
Cc1onc(C(=O)N2CCN(C(c3ccc(Cl)cc3)c3ccc(Cl)cc3)CC2)c1[N+](=O)[O-]	inactive
